Laboratory results reported in PubChem BioAssay (NCATS).
“And” between values parts separate entries of the source, which are not always exact repeats. Identical values can stand only once. Inconclusive results are not listed. The source made the active and inactive calls. The call rests on the fitted dose curve.

Test: qHTS Assay for Lipid Storage Modulators (AID 1519); on activity change, negative = inhibition: on the % scale 0 is the no-effect control and ±100 the full control effect
Conditions: Drosophila S3 cells, BODIPY lipid droplet/cell ratio, laser cytometry, cells loaded with oleic acid
In short: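 Cells seeded at 5,000 per well were treated with compounds over a concentration series and loaded with oleic acid (400 uM, as added). Lipid droplet fluorescence (488 nm excitation, 500-530 nm channel) was read by laser-scanning cytometry and normalized to 20 uM Triacsin C.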

[1] = measured here: cell count channel max response
[2] = measured here: lipid channel max response

## Cc1ncc(CO)c(C=O)c1O
At 57.5 µM (top of the series)
  activity change, negative = inhibition: -6.06% (inactive)
[1]
  max response: -8.99%
[2]
  max response: -15.3%

## CCOC(=O)c1ccc(N)cc1
At 25.7 µM (top of the series)
  activity change, negative = inhibition: 4.88% (inactive)
[1]
  max response: -2.21%
[2]
  max response: -0.169%

## CCCc1ncc(C[n+]2ccccc2C)c(N)n1
At 25.7 µM (top of the series)
  activity change, negative = inhibition: -1.66% (inactive)
[1]
  max response: 1.76%
[2]
  max response: 0%

## N=C(N)N1CCc2ccccc2C1
At 25.7 µM (top of the series)
  activity change, negative = inhibition: -0.877% (inactive)
[1]
  max response: -5.56%
[2]
  max response: -6.4%

## CCCCCN=C(N)N/N=C/c1c[nH]c2ccc(OC)cc12
At 57.5 µM (top of the series)
  activity change, negative = inhibition: 10.2% (inactive) and 3.1% (inactive)
[1]
  max response: 15.4% and 9.7%
[2]
  max response: 28.4% and 15.4%

## CCOC(=O)Nc1ccc2c(c1)N(C(=O)CCN1CCOCC1)c1ccccc1S2
At 25.7 µM (top of the series)
  activity change, negative = inhibition: -4.54% (inactive)
[1]
  max response: -0.906%
[2]
  max response: -3.86%

## Nc1ccc(S(=O)(=O)Nc2cnc3ccccc3n2)cc1
At 25.7 µM (top of the series)
  activity change, negative = inhibition: -4.76% (inactive)
[1]
  max response: -5.93%
[2]
  max response: -10.6%

## COc1cc(C)nc(-n2nc(C)cc2OC)n1
At 25.7 µM (top of the series)
  activity change, negative = inhibition: -0.43% (inactive)
[1]
  max response: -1.69%
[2]
  max response: -3.43%

## O=C(O)P(=O)(O)O
At 57.5 µM (top of the series)
  activity change, negative = inhibition: 3.11% (inactive)
[1]
  max response: 17.9%
[2]
  max response: 24.7%

## O=C1C(=O)c2ccccc2C(O)=C1C1CCC(c2ccc(Cl)cc2)CC1 (configuration not stated)
At 57.5 µM (top of the series)
  activity change, negative = inhibition: 10.1% (inactive)
[1]
  max response: 7.54%
[2]
  max response: 21.8%

## CC(C(=O)O)c1cccc(Oc2ccccc2)c1 (configuration not stated)
At 57.5 µM (top of the series)
  activity change, negative = inhibition: 9.66% (inactive)
[1]
  max response: 14.6%
[2]
  max response: 29.6%

## CC(C)(C)NC[C@H](O)COc1cccc2c1CCCC2=O
At 25.7 µM (top of the series)
  activity change, negative = inhibition: -0.268% (inactive) and -1.87% (inactive)
[1]
  max response: -9.82% and 1.67%
[2]
  max response: -10.4% and -0.857%

## CC(=O)NO
At 57.5 µM (top of the series)
  activity change, negative = inhibition: 3.44% (inactive)
[1]
  max response: 22.2%
[2]
  max response: 28.9%

## C[N+]12CCC(CC1)C(OC(=O)C(O)(c1ccccc1)c1ccccc1)C2 (configuration not stated)
At 57.5 µM (top of the series)
  activity change, negative = inhibition: 1.37% (inactive)
[1]
  max response: 13%
[2]
  max response: 15.6%

## Cc1cc(-c2ccccc2)nnc1NCCN1CCOCC1
At 25.7 µM (top of the series)
  activity change, negative = inhibition: 1.62% (inactive)
[1]
  max response: -6.4%
[2]
  max response: -4.28%

## COC(=O)C(c1ccccc1Cl)N1CCc2sccc2C1 (configuration not stated)
At 57.5 µM (top of the series)
  activity change, negative = inhibition: 8.17% (inactive)
[1]
  max response: 3.08%
[2]
  max response: 15.9%

## CC(=O)NCCCCCC(=O)O
At 57.5 µM (top of the series)
  activity change, negative = inhibition: 4.31% (inactive)
[1]
  max response: 6.35%
[2]
  max response: 14.8%

## CC[C@H](c1ccc(O)cc1)[C@@H](CC)c1ccc(O)cc1
At 25.7 µM (top of the series)
  activity change, negative = inhibition: -3.44% (inactive)
[1]
  max response: -23%
[2]
  max response: -23.9%

## C[N+]1(C)CCC(=C(c2ccccc2)c2ccccc2)CC1
At 25.7 µM (top of the series)
  activity change, negative = inhibition: 0.0072% (inactive)
[1]
  max response: 2.33%
[2]
  max response: 0.67%

## COc1ccc(CN(CCN(C)C)c2ncccn2)cc1
At 57.5 µM (top of the series)
  activity change, negative = inhibition: 7.7% (inactive)
[1]
  max response: 6.82%
[2]
  max response: 17.3%

## CCCCc1cc2ccccc2c(OCCN(C)C)n1
At 25.7 µM (top of the series)
  activity change, negative = inhibition: -1.95% (inactive)
[1]
  max response: -12.7%
[2]
  max response: -12.3%

## CCc1oc2ccccc2c1C(=O)c1cc(Br)c(O)c(Br)c1
At 25.7 µM (top of the series)
  activity change, negative = inhibition: 0.0966% (inactive)
[1]
  max response: -13%
[2]
  max response: -17.1%

## CCN(CC)CCOc1ccc2c(c1)C(=O)c1cc(OCCN(CC)CC)ccc1-2
At 57.5 µM (top of the series)
  activity change, negative = inhibition: 7.59% (inactive)
[1]
  max response: -3.23%
[2]
  max response: 9.04%

## CN(C)CCOC(=O)C(c1ccccc1)C1(O)CCCC1 (configuration not stated)
At 57.5 µM (top of the series)
  activity change, negative = inhibition: 8.35% (inactive)
[1]
  max response: 13.8%
[2]
  max response: 27.5%

## COc1cc(C(=O)NCc2ccc(OCCN(C)C)cc2)cc(OC)c1OC
At 25.7 µM (top of the series)
  activity change, negative = inhibition: -1.74% (inactive)
[1]
  max response: -6.84%
[2]
  max response: -7.91%

## CCC(Cc1c(I)cc(I)c(N)c1I)C(=O)O (configuration not stated)
At 57.5 µM (top of the series)
  activity change, negative = inhibition: 4.6% (inactive)
[1]
  max response: 19.5%
[2]
  max response: 27.1%

## CC(C)NCC(O)c1ccc2ccccc2c1 (configuration not stated)
At 57.5 µM (top of the series)
  activity change, negative = inhibition: 9.75% (inactive)
[1]
  max response: 8.22%
[2]
  max response: 21.3%

## CCCCNc1ccc(C(=O)OCCOCCOCCOCCOCCOCCOCCOCCOCCOC)cc1
At 25.7 µM (top of the series)
  activity change, negative = inhibition: -1.21% (inactive)
[1]
  max response: -3.1%
[2]
  max response: -4.96%

## CCc1cc(Cl)c(OC)c(C(=O)NC[C@@H]2CCCN2CC)c1O
At 25.7 µM (top of the series)
  activity change, negative = inhibition: -7.25% (inactive)
[1]
  max response: -16.4%
[2]
  max response: -19.5%

## Cc1c(-c2ccccc2)oc2c(C(=O)OCCN3CCCCC3)cccc2c1=O
At 25.7 µM (top of the series)
  activity change, negative = inhibition: 1.6% (inactive)
[1]
  max response: 5.61%
[2]
  max response: 7.37%

## NS(=O)(=O)c1cc(C(=O)O)cc(N2CCCC2)c1Oc1ccccc1
At 25.7 µM (top of the series)
  activity change, negative = inhibition: -4.05% (inactive)
[1]
  max response: -4.21%
[2]
  max response: -6.59%

## CCN(CC)CCOC(=O)C(Cc1cccc2ccccc12)CC1CCCO1 (configuration not stated)
At 57.5 µM (top of the series)
  activity change, negative = inhibition: 2.17% (inactive)
[1]
  max response: 20.1%
[2]
  max response: 24.7%

## OCCOCCN1CCN(C2=Nc3ccccc3Sc3ccccc32)CC1
At 57.5 µM (top of the series)
  activity change, negative = inhibition: 5.93% (inactive)
[1]
  max response: 10.4%
[2]
  max response: 19.3%

## CN1CCC(OC(c2ccccc2)c2ccccc2)CC1
At 25.7 µM (top of the series)
  activity change, negative = inhibition: -2.89% (inactive)
[1]
  max response: -24.7%
[2]
  max response: -25.4%
